This is one part of a sample in which hits are shown more often than they occur.
IL-1B inflam inh – qHTS for Inhibitors of Inflammasome Signaling: IL-1-beta AlphaLISA Primary Screen. THP-1 LPS/ATP IL-1B secretion, AlphaLISA, 16 h; hits give low values. activity change, % at 57.5 µM. 360,000 tested, 4.7% active; in the data active = activity change below about -50%; inconclusive = mostly about -30% to -49%
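Secreted IL-1B measured by AlphaLISA bead assay after 16 h compound exposure of THP-1 cells; compounds (final up to 57.5 uM) added 1 h before LPS (250 ng/mL) and ATP (1.25 mM) stimulation; lower signal means less secretion.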
HT1080 IDH1KD tx – qHTS for induction of synthetic lethality in tumor cells producing 2HG: qHTS for the HT-1080-IDH1KD cell line; HT-1080 IDH1 knockdown viability, ATP luminescence, 48 h; Potency, µM (series often up to 46.1 µM), most hits filed as cytotoxic; 360,000 tested, 2% active
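Viability of IDH1-knockdown HT-1080 fibrosarcoma cells was assessed by CellTiter-Glo after 48 h at 37 °C with titrated compound; concentration-effect curves were classified by fit quality and response size.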
HT1080NT lethal – qHTS for induction of synthetic lethality in tumor cells producing 2HG: qHTS for the HT-1080-NT fibrosarcoma cell line; HT-1080-NT fibrosarcoma viability, CellTiter-Glo ATP luminescence, 48 h; Potency, µM (series often up to 46.1 µM), usual class: cytotoxic; 360,000 tested, 1.6% active; AID 686970, 2013;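 also: NT is the 2HG producing partner of a matched IDH1 knockdown line; nearly all actives have a fitted effect of over 55% in size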
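HT-1080-NT fibrosarcoma cells (2HG-overproducing), 750 cells/well in RPMI with 5% FBS, dosed after 2 h and incubated 48 h at 37C. CellTiter-Glo luminescence normalized to DMSO and no-cell wells; concentration-response curves fitted and classed.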
DT40 TDP1 CPT – qHTS for Inhibitors of human tyrosyl-DNA phosphodiesterase 1 (TDP1): qHTS in cells in presence of CPT; Potency, µM (series often up to 46.2 µM), hits mostly inhibitors; chicken DT40 Tdp1-/-;hTDP1 cells + 20 nM CPT, ATP luminescence, 48 h; 420,000 tested, 12% active; also: nearly all actives have a fitted effect of over 55% in size
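Cell growth measured by CellTiter-Glo luminescence after a minimum 48 h, 37 C compound exposure with 20 nM CPT in Tdp1-knockout DT40 cells stably expressing hTDP1, seeded 400/well; qHTS titration format.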
TDP1 cell noCPT – qHTS for Inhibitors of human tyrosyl-DNA phosphodiesterase 1 (TDP1): qHTS in cells in absence of CPT | 420,000 tested, 15% active | DT40 Tdp1-/- hTDP1 cells, no CPT, ATP luminescence, 48 h | Potency, µM (doses to about 46.2 µM), most hits filed as inhibitors; also: nearly all actives have a fitted effect of over 55% in size
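Chicken DT40 Tdp1-/- cells complemented with human TDP1, screened without camptothecin (DMSO vehicle only), 400 cells/well. Compounds pin-transferred, cells incubated at 37 °C for at least 48 hr. Growth read as ATP-dependent luminescence (CellTiter-Glo, 30 min at RT).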
12-LOX inh – Primary qHTS assay for inhibitors of human arachidonate 12S-lipoxygenase (ALOX12): Round 2. Polyunsaturated fatty acid lipoxygenase ALOX12 (Homo sapiens), P18054. purified 12hLO, xylenol orange hydroperoxide absorbance. Potency, µM (highest dose often 108 µM), usual class: inhibitors. 580,000 tested, 1.1% active
Target sequence (P18054 whole entry, looked up): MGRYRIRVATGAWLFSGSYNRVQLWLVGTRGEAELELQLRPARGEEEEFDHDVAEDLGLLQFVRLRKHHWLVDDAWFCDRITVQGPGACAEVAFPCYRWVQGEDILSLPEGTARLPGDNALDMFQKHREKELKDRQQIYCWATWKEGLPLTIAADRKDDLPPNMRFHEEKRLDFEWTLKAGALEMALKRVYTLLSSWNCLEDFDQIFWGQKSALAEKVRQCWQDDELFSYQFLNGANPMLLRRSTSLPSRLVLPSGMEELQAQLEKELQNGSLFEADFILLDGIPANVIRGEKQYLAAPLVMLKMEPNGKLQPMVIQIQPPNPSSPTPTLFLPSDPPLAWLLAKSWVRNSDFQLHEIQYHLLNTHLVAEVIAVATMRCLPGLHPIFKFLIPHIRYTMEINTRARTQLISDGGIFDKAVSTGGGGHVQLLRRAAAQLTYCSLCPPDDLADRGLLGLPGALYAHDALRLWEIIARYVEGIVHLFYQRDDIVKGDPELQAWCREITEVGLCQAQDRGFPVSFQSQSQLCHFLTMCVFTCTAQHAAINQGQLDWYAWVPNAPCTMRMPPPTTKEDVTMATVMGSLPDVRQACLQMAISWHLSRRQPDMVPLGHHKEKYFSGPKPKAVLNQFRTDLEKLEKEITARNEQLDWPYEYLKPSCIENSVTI
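Purified human 12hLO (150 nM final) in 25 mM Hepes, 0.01% Triton X-100, pH 7.0 was preincubated 15 min at room temperature with compound. Then 40 uM arachidonic acid was added, 30 min. Hydroperoxide was read by Fe-XO absorbance ratio 573/405 nm.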
Numbers stand for hits; . = inactive; ? = inconclusive; / = no result given; [ ] = remark or other dose. Unless noted, calls follow the shape of the dose curve; as a rule, active = well fitted curve in the direction sought with a large enough effect; inconclusive = small, poorly fitted or top-dose-only effect, or another doubt; inactive = no such curve, though single readings can be large; an effect the other way counts as inactive or inconclusive.

SMILES | IL-1B inflam inh | HT1080 IDH1KD tx | HT1080NT lethal | DT40 TDP1 CPT | TDP1 cell noCPT | 12-LOX inh
CCN(CC)S(=O)(=O)c1ccc2oc(C(=O)N3CCCCCC3)c(C)c2c1 | . | . | . | ? | 9.2µM | .
CC1Oc2cc3oc4c(O)c5c(cc4c(=O)c3c(O)c2C1(C)C)C=CC(C)(C)O5 (stereo unspecified) | . | . | . | ? | 21µM | /
Cc1ccc(-c2nc(CS(=O)CC(=O)N3CCN(c4cccc(Cl)c4)CC3)c(C)o2)cc1 (stereo unspecified) | / | / | / | 16.4µM | ? | .
Cc1cccc(C)c1NC(=O)C(c1ccccc1)n1c(=O)c(-c2cc3ccccc3[nH]2)nc2ccccc21 (stereo unspecified) | . | ? | ? | 16.4µM | 14.6µM | ?
CCOC(=O)C1=CC[C@@H](c2ccccc2C(F)(F)F)N(S(=O)(=O)c2ccc(C)cc2)[C@H]1c1ccc(C#N)cc1 | . | . | . | 14.6µM | 13µM | .
COCCN(C(=O)c1snc(C(N)=O)c1N)C(C(=O)NC1CCCCC1)c1ccc(OC)c(OC)c1 (stereo unspecified) | . | . | . | . | . | .
O=C1Nc2c(ccc(Cl)c2Cl)C(=O)C1(F)c1ccccc1 (stereo unspecified) | -99 | . | . | . | . | ?
CNC(=O)[C@@H]1C[C@H](Oc2ccccc2)CN1S(=O)(=O)N(C)C | / | / | / | / | / | .
Cc1ccc(-n2nnc(C(=O)Nc3cc(F)ccc3F)c2C)cc1F | / | / | / | . | ? | .
Cc1ccccc1-c1cc(C(=O)NCc2ccco2)nn1CC1CC(c2cccc([N+](=O)[O-])c2)=NO1 (stereo unspecified) | . | . | . | 16µM | ? | ?
COc1ccc(Nc2c3c(nc4ccc(NC(=O)c5ccc(F)cc5)cc24)CCCC3)cc1OC | / | / | / | ? | ? | .
CNC(=O)c1cc2c(cn1)[nH]c1ccccc12 | . | . | ? | ? | ? | .
Cc1ccc(-c2nnc(Nc3ccc4c(c3)OCO4)c3ccccc23)cc1S(=O)(=O)NCCO | . | . | . | ? | 16µM | .
CNC(=S)N(Cc1ccc(OC)cc1)Cc1cc2ccc(C)cc2[nH]c1=O | . | . | . | . | ? | .
COc1ccccc1C(=O)N1CCCC(c2nc(-c3cc(OC)c(OC)c(OC)c3)no2)C1 (stereo unspecified) | . | . | . | . | ? | .
CCc1cnc(C)nc1-c1cc(NCc2ccccn2)nc2[nH]ccc12 | / | / | / | / | / | .
CC1CC(C)CN(c2ncc3c(n2)CC(c2ccccc2)CC3=O)C1 (stereo unspecified) | . | . | . | 11.6µM | 10.3µM | .
Cc1cc(C)c(C#N)c(SCC(=O)Nc2ccccc2C(N)=O)n1 | . | . | . | ? | 10.3µM | .
CCCCCCN1C[C@@H](n2cc(-c3ccc(F)cc3)nn2)[C@H](O)C[C@@H]1c1ccc(Cl)cc1 | . | . | . | 12µM | 12µM | .
COc1ccccc1CN1CN(S(=O)(=O)c2ccccc2)c2nc3ccccc3nc21 | . | . | . | 14.6µM | ? | .
COc1ccc(-c2csc3ncnc(Nc4cc(OC)cc(OC)c4)c23)cc1 | / | / | / | ? | 16.4µM | .
O=C(Cn1cccc1-c1nc(-c2ccc(F)cc2)no1)Nc1ccc2c(c1)OCO2 | / | / | / | / | / | .
CC1CCCCN1C(=O)COC(=O)c1ccc(S(C)(=O)=O)c([N+](=O)[O-])c1 (stereo unspecified) | / | / | / | 2.2µM | 3.2µM | /
COc1ccccc1Nc1nc(N)nc(-c2oc3ccccc3c2C)n1 | . | . | . | 8.2µM | ? | .
Cc1ccc(S(=O)(=O)NC(=O)Nc2cc(C)ccc2F)cc1 | . | . | . | . | . | .
SMILES | IL-1B inflam inh | HT1080 IDH1KD tx | HT1080NT lethal | DT40 TDP1 CPT | TDP1 cell noCPT | 12-LOX inh
Cc1cccc(NC(=O)c2ccc(F)c(S(=O)(=O)N3CCC4(CC3)OCCO4)c2)c1 | . | . | . | ? | ? | .
Cc1c(C(C)C)c(=O)n(-c2ccccc2)n1C | / | / | / | . | . | .[22.9 µM]
Cc1ccc(C(=O)/C=C/c2cn(CC(O)CN3CCc4ccccc43)c3ccccc23)cc1 (stereo unspecified) | / | / | / | ? | ? | .
CC1(Oc2ccc(CC#N)cc2)CCN(Cc2ccc(-n3ccnc3)cc2)C1 (stereo unspecified) | . | . | . | ? | 13µM | ?
CC(=O)Nc1ccc(NC(=O)c2ccc(-c3c(C)noc3C)c3ccoc23)cc1 | . | . | . | 20.6µM | ? | .
COc1ccc(NC(=O)CC2C(=O)N(c3ccc(F)cc3)C(=O)N2Cc2ccco2)cc1 (stereo unspecified) | / | / | / | ? | . | .
COC(=O)C1=C(C)N(Cc2ccccc2)C(=NCc2ccco2)N[C@H]1c1cccc(F)c1 | ? | . | . | 12µM | 18µM | .
CCc1nn(-c2ccc(F)cc2)c(Oc2ccccc2)c1CCC(=O)NCC1CCCO1 (stereo unspecified) | / | / | / | / | / | .
COc1ccc(-n2ncc3c2CC(C)(C)CC3NC(=O)c2ccc(OC)o2)cc1 (stereo unspecified) | . | . | . | ? | . | .
Cc1ccc(S(=O)(=O)Nc2c(C)nn(C)c2C)cc1C | . | . | . | 20.6µM | 13µM | .
CC1CCCC(NC(=O)c2ccc3c(c2)CCC3)C1C (stereo unspecified) | / | / | / | / | / | .
NNC(=S)NC1CCCCCCCCCCC1 | . | . | . | ? | 8.2µM | ?
N/C(Cc1cccc2ccccc12)=N\OC(=O)c1ccc2c(c1)OCO2 | . | . | . | 16.4µM | 20.6µM | .
CC(=O)Nc1cc(-c2cccc(C(=O)NCCN(C)C)c2)cn2c(-c3ccc(C(C)=O)cc3)cnc12 | . | ? | 18µM | ? | 21µM | .
O=C(c1ccccc1F)N1CCC(O)(c2csc(CN3CCc4ccccc4C3)n2)CC1 | / | / | / | / | / | .
CC(=O)N1C[C@@H](C(=O)N2CCN(c3ncccn3)CC2)[C@H](c2nc(C)no2)C1 | / | / | / | / | / | .
O=C(CCl)Nc1cccc(S(=O)(=O)NC2=NCCCCC2)c1 | -99 | ? | 3.7µM | 3.7µM | 5.2µM | .
CCCCN(C)Cc1c(C)[nH]c2c(C)c(C)ccc2c1=O | / | / | / | / | / | .
COc1cccc(NC(=O)c2cc3c(=O)n4cccc(C)c4nc3n2Cc2ccccc2)c1 | / | / | / | / | / | .
O=C(NCc1ccccc1Cl)c1cnc(N2CCOCC2)c2ccccc12 | / | / | / | ? | ? | .
COC(=O)c1ccccc1NC(=O)Cn1cnc2c(cnn2-c2ccc(C)c(C)c2)c1=O | . | . | . | . | . | /
COc1ccc2nc(SCC(=O)Nc3ccc4sc(C)nc4c3)c(C#N)cc2c1 | . | . | . | 13µM | 8.2µM | ?
